PubChem BioAssay AID485272 (The Scripps Research Institute Molecular Screening Center, 2010)
In all, about 330,000 compounds went through this assay and about 1,300 (0.39%) were called active.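 How the source made its calls: active means percent inhibition above a cutoff equal to the mean of all tested compounds plus 3 SD (cut at about 15% in these data); inactive means the rest.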 Only a selection was taken, and actives are over-represented in it overall.

Each compound was assayed against Protein-arginine deiminase type-4 (Homo sapiens) (UniProt Q9UM07) (assay: human PAD4 inhibitors, primary screen, biochemical, fluorescence polarization, 1536-well format (AID 485272;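 further: 0% = PAD4 with RCA probe and DMSO and 100% = probe without PAD4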)). Details: recombinant PAD4, RCA probe fluorescence polarization; at 6.36 µM; active compounds read high.
Sequence of Protein-arginine deiminase type-4 (Homo sapiens) (Q9UM07 whole entry, looked up): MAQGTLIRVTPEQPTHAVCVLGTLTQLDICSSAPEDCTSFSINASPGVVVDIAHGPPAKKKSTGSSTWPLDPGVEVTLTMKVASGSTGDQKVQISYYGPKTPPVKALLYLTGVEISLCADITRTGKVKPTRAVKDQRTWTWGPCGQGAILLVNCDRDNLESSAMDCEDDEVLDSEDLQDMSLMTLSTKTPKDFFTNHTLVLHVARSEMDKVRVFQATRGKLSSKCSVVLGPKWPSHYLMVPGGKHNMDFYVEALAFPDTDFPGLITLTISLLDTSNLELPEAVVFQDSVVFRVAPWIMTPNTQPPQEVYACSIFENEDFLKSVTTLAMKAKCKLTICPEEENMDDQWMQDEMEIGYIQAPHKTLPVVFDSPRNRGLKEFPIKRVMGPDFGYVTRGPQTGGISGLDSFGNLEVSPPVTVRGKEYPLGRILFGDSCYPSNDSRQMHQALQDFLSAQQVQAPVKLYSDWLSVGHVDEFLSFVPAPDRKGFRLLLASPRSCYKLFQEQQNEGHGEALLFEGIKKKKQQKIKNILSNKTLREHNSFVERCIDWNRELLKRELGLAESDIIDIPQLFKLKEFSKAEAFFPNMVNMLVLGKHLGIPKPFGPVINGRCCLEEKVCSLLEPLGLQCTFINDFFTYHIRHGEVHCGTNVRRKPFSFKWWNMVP

Compound | inhibition
COc1ccc(/C=C(\NC(=O)c2ccc(OCC(C)C)cc2)C(=O)OCc2ccco2)cc1 | 1.51% (inactive)
CC(NCCO)C(=O)C12CC3CC(CC(C3)C1)C2 (configuration not stated) | -1.18% (inactive)
O=C(CN1CCCCCC1)Nc1ccc(Br)cc1Br | 129% (active)
COc1ccccc1NC(=S)NC(=O)C(C)C | -0.01% (inactive)
Cc1ccc2[nH]c(C(=O)O)c(NC(=O)c3ccccc3[N+](=O)[O-])c2c1 | 4.63% (inactive)
Cc1cc2c(cc1C)N(C(=O)CN1C(=O)c3ccccc3C1=O)C(C)(C)c1ssc(=S)c1-2 | 44.1% (active)
CC1=NN(C(C)C)C(=O)C1 | -8.28% (inactive)
CC(=O)c1cccc(-n2nnnc2SCC(=O)NNC(=O)C2CCCCC2)c1 | 0.09% (inactive)
COC(=O)c1ccc(C)c(NC(=O)Cn2c(C)csc2=O)c1 | 2.97% (inactive)
CCOC(=O)N1CCC(NC(=O)COc2cc(=O)n(C)c3ccccc23)CC1 | 3.7% (inactive)
CC(C)Cc1nc(Nc2ccc(S(=O)(=O)N3CCCC3)cc2)c2nnn(Cc3ccccc3)c2n1 | -3.06% (inactive)
CC1(OC(=O)CCc2ccccc2)C(=O)C=C2C=C(c3ccc(C#N)cc3)N(CCc3ccccn3)C=C2C1=O (configuration not stated) | -12.6% (inactive)
Cc1ccc(C(=O)CSc2nc3ccccc3c(=O)n2N)o1 | 28.9% (active)
CCCCNC(=O)CCNC(=O)c1ccc(C(C)(C)C)cc1 | 2.29% (inactive)
COc1cc(C(=O)N2C(=O)c3cccc(N)c3C2=O)cc(OC)c1OC | -3.66% (inactive)
COc1ccc(OC)c(CNC(=O)C2CCCN(c3nc4ccccc4o3)C2)c1 (configuration not stated) | 0.33% (inactive)
O=C(CSc1nc2ccccc2c(=O)n1-c1ccc(F)cc1)NC1CC1 | 1.54% (inactive)
Cc1nc(C)c(C(=O)Nc2ccc(C)c(F)c2)o1 | -0.93% (inactive)
CCOC(=O)c1c(C)[nH]c(C2=NNC(=NC(C)COC)SC2)c1C (configuration not stated) | -4.38% (inactive)
O=C(Cc1c(F)cccc1Cl)Nc1ncc([N+](=O)[O-])s1 | -0.75% (inactive)
COC(=O)c1ccc(CN2CCCC(C(=O)Nc3cccc(-n4cnnn4)c3)C2)cc1 (configuration not stated) | -3.14% (inactive)
Cc1cc(C)cc(NC(=O)CN2C(=O)c3ccccc3C2=O)c1 | 4.21% (inactive)
Cc1ccc(/C=C2\CCn3c2nc2cc(C(=O)O)ccc2c3=O)c(C)c1 | -1.1% (inactive)

Compound | inhibition
N#C/C(=C(/O)Cc1cccc2ccccc12)c1nc2ccccc2s1 | -0.3% (inactive)
CCOC(=O)N1CCN(C(=O)c2ccccc2N(Cc2ccccc2)S(=O)(=O)c2ccc(OC)cc2)CC1 | -4.41% (inactive)
CC(C)CNC(=S)NC(=O)c1ccc(Cl)cc1 | 3.77% (inactive)
CC(C)CC(=O)NC(=S)Nc1ccc(F)cc1F | -0.18% (inactive)
COc1ccccc1CNC(=O)C1CCN(c2nc3ccccc3o2)CC1 | 23% (active)
COc1ccc(S(=O)(=O)N2CCCCCC2)cc1C(=O)OCC(=O)Nc1cc(C)on1 | -6.43% (inactive)
CC(=O)N(CN1C(=O)C2C3C=CC(C3)C2C1=O)c1cccc(Cl)c1 (configuration not stated) | -2.02% (inactive)
COCCCNC(=S)N1CCCC(c2nc3cc(C)c(C)cc3[nH]2)C1 (configuration not stated) | -0.08% (inactive)
CONc1nc2nonc2nc1NOC | -1.87% (inactive)
C[N+](C)(C)CCOP(=O)([O-])OC[C@H](O)CO | 0.71% (inactive)
COc1ccccc1N1CC(C(=O)NCCN2C(=O)S/C(=C\c3cccnc3)C2=O)CC1=O (configuration not stated) | 1.63% (inactive)
CCC(C)NC(=O)Cn1nc(C(F)(F)F)c2c1CCC2 (configuration not stated) | 0.61% (inactive)
CC1(OC(=O)C2CCCC2)C(=O)C=C2C=C(c3ccc(C#N)cc3)OC=C2C1=O (configuration not stated) | 4.94% (inactive)
Cc1ccc(C)c(S(=O)(=O)N2CCCOC2CNC(=O)C(=O)NC2CCCCC2)c1 (configuration not stated) | -5.07% (inactive)
Cc1cccc(CN2CCN(Cc3cnn(-c4ccccc4F)c3)CC2CCO)n1 (configuration not stated) | 8.78% (inactive)
CCOC(=O)c1c(N)nn(C(=O)c2ccccc2)c1-c1ccccc1 | -9.18% (inactive)
N/C(=N\OC(=O)CC1CCCCC1)c1ccccc1 | -1.21% (inactive)
Cc1c(C2=CCN(S(=O)(=O)c3ccc(Cl)cc3)CC2)c2ccccc2n1C | -48.2% (inactive)
COc1cc(C(=O)NCc2ccc3c(c2)cc(C)n3C)cc(OC)c1OC | 26.2% (active)
CCOC(=O)N1CCC(c2cc(=O)n(-c3ccccc3)[nH]2)CC1 | 55.1% (active)
CCCCNC(=O)Nc1c(C)cc(SC#N)cc1C | 39.1% (active)
Nc1ccc2nc3c(=O)[nH]c(=S)[nH]c3nc2c1 | 31.8% (active)
CCCCCN(C(=O)CCC(=O)OCC(=O)NC1CCC(C)CC1)c1c(N)n(CCCC)c(=O)[nH]c1=O (configuration not stated) | -1.97% (inactive)

Compound | inhibition
Cc1cc(C(=O)CSc2nc(N)cc(=O)[nH]2)c(C)n1-c1cccc(F)c1 | 3.24% (inactive)
COc1ccc(NC(=O)c2ccccc2[N+](=O)[O-])cc1OC | 0.28% (inactive)
Cc1nn(-c2ccccc2)c(C)c1NC(=O)COC(=O)c1cc(Cl)ccc1O | 2.71% (inactive)
CC(C)n1cnc2c(NCc3ccccc3)cc(OCC3CCN(C)CC3)cc21 | 16.8% (active)
CC[N+](C)(CC)CCC[n+]1c(-c2ccccc2)c2cc(N)ccc2c2ccc(N)cc21 | 62.4% (active)
CN(C)S(=O)(=O)c1cccc(-c2nn(-c3ccccc3)cc2/C=C2\SC(=S)N(CC(=O)O)C2=O)c1 | 29.1% (active)
CC(C)n1cnc2c(NCc3ccccc3)cc(N[C@@H](CO)Cc3ccccc3)cc21 | 32.9% (active)
CCOC(=O)CN(C(=O)COc1nc(C)cc(C)c1C#N)c1ccc(Cl)cc1 | 5.17% (inactive)
C#CCOCCOCCOCCNc1nc(N2CCN(C(=O)C([C@@H](C)O)n3cc([C@@H](N)CCCCN)nn3)CC2)nc(N2CCN(C(=O)[C@H](CCCCN)n3cc(CN)nn3)CC2)n1 (some centres not stated) | 4.78% (inactive)
CCOc1c(Br)cc(/C=C2\C(=O)N(CCC#N)N=C2C)cc1OC | 57.8% (active)
CN(C)c1ccc(NC(=O)c2ccncc2)c2ccccc12 | -9.99% (inactive)
CCc1ccc(OC(C)C(=O)Nc2ccc(S(=O)(=O)Nc3cc(C)on3)cc2)cc1 (configuration not stated) | -0.06% (inactive)
Nc1ccc(Nc2ccccc2)cc1 | 20.8% (active)
Cc1ccc2c(c1)N(C(=O)CCC(=O)NCc1cccnc1)CCO2 | -2.36% (inactive)
O=C1CCCC2=C1C(c1cccs1)n1nc(SCc3ccccc3)nc1N2 (configuration not stated) | -0.55% (inactive)
Cc1ccc(Nc2ccccc2N)cc1 | -6.09% (inactive)
Cc1nn(Cc2ccccc2)c(C)c1CNC(=O)c1ccc(F)c(S(=O)(=O)N2CCOCC2)c1 | 27.9% (active)
CC(=O)c1c(C)[nH]c(C(=O)COC(=O)CCOc2ccc(C)cc2)c1C | -5.3% (inactive)
CCOC(=O)C1CCN(C(=O)CC2C(=O)N(Cc3ccccc3)C(C)c3nc4ccccc4n32)CC1 (configuration not stated) | -2.42% (inactive)
CC(C)(C)NC(=O)/C(=C/c1cccnc1)NC(=O)c1ccco1 | 0.75% (inactive)
CCN1CC=C2C(C#N)=C(N)C(C#N)(C#N)[C@H](c3ccoc3)[C@H]2C1 | 30.4% (active)
O=C(NCc1ccccn1)c1ccc2nc(-c3ccco3)c(-c3ccco3)nc2c1 | 7.09% (inactive)
COc1ccc(OCc2ccc(-c3nc4ccccc4c(=O)n3N)o2)cc1 | 1.08% (inactive)

Compound | inhibition
Cc1nc(Cl)c2oc3ccccc3c2n1 | 15.3% (active)
COC(=O)c1cc(NC(=O)c2cc(C(C)(C)C)nn2Cc2cccc(C)c2)ccc1N1CCOCC1 | 2.9% (inactive)
CCCN1CC=C2C(C#N)=C(N)C(C#N)(C#N)C(c3cc(OC)ccc3OC)C2C1 (configuration not stated) | -2.45% (inactive)
CCC(C(=O)OC)n1cnc2scc(-c3ccc(C)cc3)c2c1=O (configuration not stated) | 0.23% (inactive)
CN1C(=O)c2cccc3c(N)ccc(c23)C1=O | 24% (active)
O=C1c2oc3ccc(Br)cc3c(=O)c2C(c2cccc(F)c2)N1CCO (configuration not stated) | -4.97% (inactive)
COCCNC(=O)Nc1ccc2nc(-c3ccco3)c(-c3ccco3)nc2c1 | 22% (active)
Cn1c(NC(=O)c2ccccc2)nc2ccccc21 | -1.36% (inactive)
CC(=O)Oc1ccc(N(C(C)=O)S(=O)(=O)c2ccc3ccccc3c2)cc1Br | -0.04% (inactive)
O=C(CCNS(=O)(=O)c1ccc(Br)s1)NCc1ccccc1Cl | -0.29% (inactive)
CC(C)CNC(=O)CC(NCC(C)C)C(=O)O (configuration not stated) | -2.65% (inactive)
C=CCOc1c(Br)cc(/C=N\n2nnnc2N)cc1OC | -3.76% (inactive)
CC(C)C(NC(=O)OCc1ccccc1)C(=O)OCC(=O)N1C(C)CCCC1C (configuration not stated) | 2.54% (inactive)
Cc1nn(C(=O)c2ccoc2C)c(N)c1-c1ccccc1 | 17.4% (active)
CCOc1cc2c(cc1OCC)C(C(=O)O)C(c1ccc(OC)c(O)c1)N(C)C2=O (configuration not stated) | -1.73% (inactive)
Cc1ccc(-n2[nH]c(C)c(/C=N/NC(=O)c3cccc([N+](=O)[O-])c3)c2=O)cc1C | -0.65% (inactive)
Clc1ccc(-c2cc(COc3ccccc3)no2)cc1Cl | -0.83% (inactive)
Clc1ccc(CSc2nnc3c(n2)[nH]c2ccccc23)cc1 | -2.24% (inactive)
CCCc1cc(=O)[nH]c(SCC(=O)Nc2ccc(S(=O)(=O)N3CCCC3)cc2)n1 | 5.78% (inactive)
CN1CCN(S(=O)(=O)c2ccc(NC(=O)C3CCCO3)cc2)CC1 (configuration not stated) | 2.71% (inactive)
CC(C)N(Cc1ccccc1)C(=O)COC(=O)c1ccccc1SCC(=O)N1CCCC1 | -1.69% (inactive)
CC1(C)N=C(c2ccccn2)C(C)(C)N1O | -1.6% (inactive)
COc1ccccc1CNC(=O)C1CCN(S(C)(=O)=O)CC1 | 3.16% (inactive)
